As usually defined, the inhibition is the change of the read-out against control, counted positive when it falls.

This passage reports growth inhibition, inhibition and outcome results from PubChem BioAssay.

Assay [1] is described as follows: antimalarial activity against Dd2 strain (AID 2302;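 active means growth inhibition above 50% at the single 2 µM test dose, taken to imply half-maximal potency below 2 µM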;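 further: 0% = DMSO untreated growth and 100% = chloroquine plus artemisinin killed control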). The conditions noted are these: P. falciparum Dd2 in RBCs, LDH growth readout, 72 h; at 2 µM; active compounds read high.
Assay [2] in a line: HepG2 cytotoxicity, primary screen, cytotoxicity control for P. falciparum antimalarial project, cell-based, ATP luminescence (AID 2303;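 active means inhibition above 50%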;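 further: 0% = DMSO wells and 100% = digitonin-killed cells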). Particulars: HepG2 viability, 24-48 h, at 10 µM, active compounds read high.
Assay [3] concerns the target L-lactate dehydrogenase (Plasmodium falciparum (isolate CDC / Honduras)) (UniProt Q27743). Kind of assay: PfLDH activity inhibition – cell lysate, 3D7 strain, counter-screen for P. falciparum growth inhibition project (AID 2304).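 Further: 0% = vehicle and 100% = reference inhibitor.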 Particulars: P. falciparum 3D7 crude extract, LDH APAD/NBT absorbance; at 2 µM; active compounds read high. In general terms: The purpose of a counterscreen is to sort out artefacts and off-target activity.

Assay [4] can be described thus: inhibition of 3D7 malaria parasite growth – strain 3D7 (AID 2306).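 Further: 0% = DMSO wells and 100% = chloroquine plus artemisinin control wells.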 The conditions noted are these: P. falciparum 3D7 erythrocytic growth, LDH absorbance, 72 h; at 2 µM; active compounds read high.
Assay [5] concerns the target Calcium-dependent protein kinase 1 (Plasmodium falciparum (isolate 3D7)) (UniProt P62344). Kind of assay: PfCDPK1 kinase inhibitors, biochemical, TCAMS library (AID 1159585; cut-off not given, nearly all actives have IC50 up to about 0.98 µM;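 further: inhibitors leave more ATP so luminescence rises with inhibition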). The conditions noted are these: recombinant PfCDPK1, Kinase-Glo ATP depletion luminescence.
Assay [6] concerns the target Plasmodium falciparum protein kinase 6 (PK6, PF3D7_1337100) (UniProt Q8IDW1). Put plainly: PfPK6 kinase inhibitors, biochemical, TCAMS library (AID 1159586). Particulars: recombinant PfPK6, Kinase-Glo ATP depletion luminescence. (Kinase-Glo reads ATP consumption through a luciferase reaction.)
Assay [7] concerns the target Protein kinase 7 (PK7), Plasmodium falciparum 3D7 (PF3D7_0213400) (UniProt Q7YTF7). Kind of assay: inhibition of Plasmodium PK7 catalytic activity – biochemical, TCAMS antimalarial set, Kinase-Glo luminescence (AID 1159587). Particulars: recombinant PfPK7, Kinase-Glo ATP depletion luminescence.
Assay [8] concerns the target Calcium-dependent protein kinase 4 (Plasmodium falciparum (isolate 3D7)) (UniProt Q8IBS5). Kind of assay: PfCDPK4 kinase inhibitors, biochemical, TCAMS library (AID 1159588; cut-off not given, nearly all actives have IC50 up to about 0.91 µM). Particulars: recombinant PfCDPK4, Kinase-Glo ATP depletion luminescence.

A number with no mark means an inactive call. For some assays here: Potency and affinity values are given separately. Active and inactive are the calls of the source. Unless noted, how the calls were made is not given here.

Chain of Calcium-dependent protein kinase 4 (Plasmodium falciparum (isolate 3D7)) (Q8IBS5 whole entry, looked up): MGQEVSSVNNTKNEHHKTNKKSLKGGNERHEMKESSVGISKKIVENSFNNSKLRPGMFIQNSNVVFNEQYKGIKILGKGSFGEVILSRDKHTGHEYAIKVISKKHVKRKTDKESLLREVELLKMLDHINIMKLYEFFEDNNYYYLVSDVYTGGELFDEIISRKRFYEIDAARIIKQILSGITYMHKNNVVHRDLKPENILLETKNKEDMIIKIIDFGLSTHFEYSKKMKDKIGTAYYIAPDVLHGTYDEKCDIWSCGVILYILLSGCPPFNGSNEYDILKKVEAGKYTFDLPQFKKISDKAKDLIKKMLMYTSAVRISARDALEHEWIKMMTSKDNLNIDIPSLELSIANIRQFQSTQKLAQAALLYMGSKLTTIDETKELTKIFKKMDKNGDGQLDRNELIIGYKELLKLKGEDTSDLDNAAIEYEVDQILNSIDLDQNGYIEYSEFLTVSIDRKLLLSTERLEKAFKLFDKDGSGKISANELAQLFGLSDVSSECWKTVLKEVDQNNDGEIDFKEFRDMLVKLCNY
Chain of Calcium-dependent protein kinase 1 (Plasmodium falciparum (isolate 3D7)) (P62344 whole entry, looked up): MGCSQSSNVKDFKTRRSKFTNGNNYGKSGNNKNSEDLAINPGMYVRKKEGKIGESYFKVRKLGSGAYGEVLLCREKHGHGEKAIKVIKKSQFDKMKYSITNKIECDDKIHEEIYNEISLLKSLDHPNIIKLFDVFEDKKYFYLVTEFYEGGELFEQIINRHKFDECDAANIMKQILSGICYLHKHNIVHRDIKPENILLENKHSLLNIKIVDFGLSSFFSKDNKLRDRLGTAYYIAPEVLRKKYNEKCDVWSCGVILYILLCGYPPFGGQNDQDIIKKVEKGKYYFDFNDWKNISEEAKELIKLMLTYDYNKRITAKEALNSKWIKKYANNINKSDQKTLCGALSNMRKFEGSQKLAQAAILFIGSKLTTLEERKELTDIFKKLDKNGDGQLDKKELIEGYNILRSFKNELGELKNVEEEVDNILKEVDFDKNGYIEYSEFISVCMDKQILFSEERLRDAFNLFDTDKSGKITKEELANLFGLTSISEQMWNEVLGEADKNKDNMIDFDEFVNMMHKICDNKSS
Chain of Protein kinase 7 (PK7), Plasmodium falciparum 3D7 (PF3D7_0213400) (Q7YTF7 1-343): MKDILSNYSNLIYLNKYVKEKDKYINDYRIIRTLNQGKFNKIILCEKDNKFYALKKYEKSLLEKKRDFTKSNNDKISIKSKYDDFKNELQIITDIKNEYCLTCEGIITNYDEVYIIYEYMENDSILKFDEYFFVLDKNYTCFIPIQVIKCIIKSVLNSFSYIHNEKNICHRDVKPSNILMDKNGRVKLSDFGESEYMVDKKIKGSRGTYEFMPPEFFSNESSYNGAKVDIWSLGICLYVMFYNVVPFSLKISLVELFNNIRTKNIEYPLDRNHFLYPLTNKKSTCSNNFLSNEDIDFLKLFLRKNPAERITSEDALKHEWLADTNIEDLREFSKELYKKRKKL
Chain of L-lactate dehydrogenase (Plasmodium falciparum (isolate CDC / Honduras)) (Q27743 whole entry, looked up): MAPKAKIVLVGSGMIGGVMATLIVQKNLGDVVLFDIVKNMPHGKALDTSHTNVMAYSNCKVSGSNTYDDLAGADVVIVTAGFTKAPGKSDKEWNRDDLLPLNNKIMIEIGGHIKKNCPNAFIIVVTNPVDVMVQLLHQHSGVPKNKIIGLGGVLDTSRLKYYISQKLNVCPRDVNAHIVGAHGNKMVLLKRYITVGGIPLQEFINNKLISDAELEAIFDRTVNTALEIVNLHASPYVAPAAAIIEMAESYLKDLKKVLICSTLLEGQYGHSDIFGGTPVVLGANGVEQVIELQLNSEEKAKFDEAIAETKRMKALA
Chain of Plasmodium falciparum protein kinase 6 (PK6, PF3D7_1337100) (Q8IDW1 1-305): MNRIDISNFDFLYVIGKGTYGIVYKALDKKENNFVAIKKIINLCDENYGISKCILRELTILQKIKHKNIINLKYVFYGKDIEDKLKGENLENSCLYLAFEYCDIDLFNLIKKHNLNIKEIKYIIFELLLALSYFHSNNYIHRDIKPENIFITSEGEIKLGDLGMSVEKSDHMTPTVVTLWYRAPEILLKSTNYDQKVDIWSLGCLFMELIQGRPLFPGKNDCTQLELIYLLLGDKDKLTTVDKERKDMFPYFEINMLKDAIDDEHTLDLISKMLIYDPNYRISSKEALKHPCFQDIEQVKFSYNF

Consider `CCN(CC)CCCCNc1cc(-c2[nH]c(-c3c(Cl)cccc3Cl)nc2-c2ccc3cc(OC)ccc3c2)ccn1`, for which the growth inhibition in assay [1] was 93% (active); in assay [4] it was 95% (active). Further, the inhibition in assay [2] is 23%; in assay [3] it was -5%. The outcome in assay [5], in assay [6], in assay [7] and in assay [8] was inactive.
For the molecule `CCC(C)OC(=O)C1=C(C)NC2=C(C(=O)CC(c3ccc(OC)c(OC)c3)C2)C1c1ccc(O)cc1` (configuration not stated), the growth inhibition in assay [1] is 97% (active); in assay [4], 101% (active). Moreover, the inhibition in assay [2] is 3%; in assay [3], 6%. Further, the result in assay [5], in assay [6], in assay [7] and in assay [8] was inactive.
With `COc1cc2nc(N3CCC(NC(=O)c4cccc(N(C)C)c4)CC3)nc(N)c2cc1OC`, the values for the growth inhibition in assay [1] and in assay [4] were 0% and 98% (active), respectively. Also, the inhibition in assay [2] is 6%; in assay [3] it was 1%. Besides, the outcome in assay [5], in assay [6], in assay [7] and in assay [8] was inactive.
On to `C=C[C@H]1CN(CCCCCCC)CC[C@H]1CC(O)Cc1ccnc2cc(O)c(OC)cc12` (some centres not stated), for which the growth inhibition in assay [1] was 59% (active); in assay [4] it was 95% (active). The inhibition in assay [2] was 7%; in assay [3], 1%. In addition, the result in assay [5], in assay [6], in assay [7] and in assay [8] was inactive.
With `CC(C)c1sc(N2CCN(C)CC2)nc1C(=O)NCCc1ccc(Br)cc1`, the growth inhibition in assay [1] was 60% (active); in assay [4], 89% (active). The inhibition in assay [2] and in assay [3] was -1% throughout. The outcome in assay [5], in assay [6], in assay [7] and in assay [8] was inactive.
For `CCN(CC)CCN(Cc1ccc(-c2ccc(C(F)(F)F)cc2)cc1)C(=O)Cn1c(CCc2ccc(F)cc2)nc(=O)c2sccc21`, the growth inhibition was 90% (active) in assay [1] and 99% (active) in assay [4]. The results for the inhibition in assay [2] and in assay [3] were 100% (active) and -3%, respectively. The outcome in assay [5], in assay [6], in assay [7] and in assay [8] was inactive.
For `Cc1cc2nc(-c3ccc(C(=O)NCc4cccc(C(F)(F)F)c4)cc3)[nH]c2cc1C`, the growth inhibition in assay [1] was 34%; in assay [4], 98% (active). Besides, the inhibition in assay [2] was 4%; in assay [3], -9%. Besides, the outcome in assay [5], in assay [6], in assay [7] and in assay [8] was inactive.
As for `COc1ccc(CNC2CCN(C)CC2)cc1-c1cccc(S(=O)(=O)NCc2ccccc2)c1`, the growth inhibition in assay [1] is 7%; in assay [4] it was 101% (active). The results for the inhibition in assay [2] and in assay [3] were 43% and -1%, respectively. Moreover, the result in assay [5], in assay [6], in assay [7] and in assay [8] was inactive.
On to `CC(=O)Nc1ccc(C(=O)Nc2ccc(-c3cccc(-c4nc5c(C)cccc5[nH]4)c3)cc2)cn1`, for which the figures for the growth inhibition in assay [1] and in assay [4] were 74% (active) and 99% (active), respectively. Also, the inhibition is 36% in assay [2] and -7% in assay [3]. Besides, the result in assay [5], in assay [6], in assay [7] and in assay [8] was inactive.
`Fc1ccc2c(NN=Cc3ccc(Cl)cc3)ccnc2c1`: the growth inhibition in assay [1] was 99% (active); in assay [4] it was 101% (active). Also, the figures for the inhibition in assay [2] and in assay [3] were 7% and -1%, respectively. Besides, the result in assay [5], in assay [6], in assay [7] and in assay [8] was inactive.
Take `O=C(c1ccc([N+](=O)[O-])o1)N1CCN(c2nc3c(Cl)cccc3s2)CC1`: the growth inhibition is 87% (active) in assay [1] and 91% (active) in assay [4]. Also, the inhibition is -12% in assay [2] and 6% in assay [3]. Besides, the result in assay [5], in assay [6], in assay [7] and in assay [8] was inactive.
Turning to `COc1ccc(-c2cccc(NC(=O)c3ccc(C#N)cc3)c2)cc1CNC(C)C`, the growth inhibition in assay [1] is 14%; in assay [4] it was 100% (active). Further, the inhibition in assay [2] is 25%; in assay [3], -1%. The outcome in assay [5], in assay [6], in assay [7] and in assay [8] was inactive.
For the molecule `O=C(c1cc2cccc([N+](=O)[O-])c2[nH]1)N1CCC(CCN2CCC(c3c[nH]c4ccccc34)CC2)CC1`, the figures for the growth inhibition in assay [1] and in assay [4] were 24% and 89% (active), respectively. The inhibition in assay [2] was 45%; in assay [3], 1%. Also, the result in assay [5], in assay [6], in assay [7] and in assay [8] was inactive.
In the case of `CCOc1cccc(C(=O)Nc2ccc(-c3nc4ccccc4[nH]3)cc2)c1`, the growth inhibition in assay [1] was 30%; in assay [4] it was 96% (active). Besides, the inhibition was 40% in assay [2] and -1% in assay [3]. The result in assay [5], in assay [6], in assay [7] and in assay [8] was inactive.
Turning to `CC(C)(C)c1ccc(NC(=O)c2ccc(CN3CCCN(Cc4cccc(C#N)c4)CC3)cc2)cc1`, the growth inhibition in assay [1] is 12%; in assay [4], 99% (active). In addition, the inhibition is 54% (active) in assay [2] and -5% in assay [3]. For the same molecule, the outcome in assay [5], in assay [6], in assay [7] and in assay [8] was inactive.
On to `CC(C)c1cc(Oc2c(I)cc(CCCc3ncc[nH]3)cc2I)ccc1O`, for which the growth inhibition in assay [1] is 1%; in assay [4], 88% (active). Also, the inhibition in assay [2] was 28%; in assay [3], 0%. The result in assay [5], in assay [6], in assay [7] and in assay [8] was inactive.
As for `Cc1cc(F)ccc1Nc1nc(N(C)c2ccccc2)c2cc(OCCN(C)C)ccc2n1`, the growth inhibition in assay [1] was 55% (active); in assay [4] it was 94% (active). For the same molecule, the inhibition in assay [2] was 37%; in assay [3], 3%. The result in assay [5], in assay [6], in assay [7] and in assay [8] was inactive.
For the molecule `O=C(Nc1ccc(Cl)cc1)c1cccc2[nH]c(C(F)(F)F)nc12`, the growth inhibition is 98% (active) in assay [1] and 93% (active) in assay [4]. The inhibition in assay [2] is 84% (active); in assay [3] it was -6%. Moreover, the outcome in assay [5], in assay [6], in assay [7] and in assay [8] was inactive.
On to `Cc1c(C(=O)N2CCc3cc4nccc(N5CCN6CCC[C@H]6C5)c4cc32)cnn1-c1ccc(C#N)cc1`, for which the results for the growth inhibition in assay [1] and in assay [4] were 27% and 90% (active), respectively. Further, the inhibition was 0% in assay [2] and -3% in assay [3]. The outcome in assay [5], in assay [6], in assay [7] and in assay [8] was inactive.
